Laboratory results published in the supplement of paper PMC10849652.
Of roughly 7,900 targets only a part is listed; those with a hit were picked by preference. About 0.6% of all pairs of compound and target were hits.

Assays:
Experiment in all cases: log2 fold change, soluble protein after heating vs DMSO (PISA); higher = thermal stabilisation; K562 cells, 10 uM, 30 min; active = over 0.2 and 3.5 SD of the protein, either way, in both replicates (recomputed)
[1] = compound: CS(=O)(=O)c1ccc(-c2cnc(N)c(C(=O)Nc3ccccc3)n2)cc1
Procedure, shortened: (§1)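 For each measurement, 10 μM compound was applied for 30 min to K562 cells at 2×10^6 cells/mL. Aliquots were heated for 3 min across 48°C-58°C, pooled, and extracted in PBS with 0.5% NP-40 at 4°C; the supernatant after 21,000xg for 90 min was soluble protein. This was quantified by TMTpro 16plex LC-MS/MS with channel sums equalised, and thermal stability was reported relative to control samples from duplicates, on a log2 fold-change scale.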

[2] = compound: C[C@@H](Oc1cc(-c2cnn(C3CCNCC3)c2)cnc1N)c1c(Cl)ccc(F)c1Cl [crizotinib]
Procedure, shortened: as §1

[3] = compound: C[C@@H]1COCCN1C2=NC(=NC(=C2)C3(CC3)S(=O)(=O)C)C4=C5C=CNC5=CC=C4
Procedure, shortened: as §1

[4] = compound: C[C@H](C1=CC=C(C=C1)C(=O)NC2=C3C=CNC3=NC=C2)N
Procedure, shortened: as §1

[5] = compound: C[C@H](Nc1ncnc2nc[nH]c12)c1cc2cccc(Cl)c2c(=O)n1-c1ccccc1 [duvelisib]
Procedure, shortened: as §1

[6] = compound: Cc1cc(Nc2cc(N3CCN(C)CC3)nc(Sc3ccc(NC(=O)C4CC4)cc3)n2)n[nH]1 [tozasertib]
Procedure, shortened: as §1

[7] = compound: Cc1cc(SCc2sc(-c3ccc(C(F)(F)F)cc3)nc2C)ccc1OCC(=O)O
Procedure, shortened: as §1

[8] = compound: Cc1ccc(-n2nc(C(C)(C)C)cc2NC(=O)Nc2ccc(OCCN3CCOCC3)c3ccccc23)cc1 [doramapimod]
Procedure, shortened: as §1

[9] = compound: Cc1ccc(C(=O)N(CCCN)[C@@H](c2nc3cc(Cl)ccc3c(=O)n2Cc2ccccc2)C(C)C)cc1 [ispinesib]
Procedure, shortened: as §1

[10] = compound: Cc1ccc(NC(=O)c2ccc(CN3CC[C@H](N(C)C)C3)c(C(F)(F)F)c2)cc1Nc1nccc(-c2cncnc2)n1 [bafetinib]
Procedure, shortened: as §1

[11] = compound: Cc1cn(-c2cc(NC(=O)c3ccc(C)c(Nc4nccc(-c5cccnc5)n4)c3)cc(C(F)(F)F)c2)cn1 [nilotinib]
Procedure, shortened: as §1

[12] = compound: Cc1nc(Nc2n[nH]c3c2CN(C(=O)N[C@H](CN(C)C)c2ccccc2)C3(C)C)c2sccc2n1
Procedure, shortened: as §1

[13] = compound: Cc1nc(Nc2ncc(C(=O)Nc3c(C)cccc3Cl)s2)cc(N2CCN(CCO)CC2)n1 [dasatinib]
Procedure, shortened: as §1

[14] = compound: Cc1ncc(-c2ccnc(Nc3ccc(S(C)(=O)=O)cc3)n2)n1C(C)C
Procedure, shortened: as §1

[15] = compound: Cn1cc(-c2ccc3c(c2)CCN3C(=O)Cc2cccc(C(F)(F)F)c2)c2c(N)ncnc21
Procedure, shortened: as §1

[16] = compound: Cn1cc(-c2ccc3nnc(C(F)(F)c4ccc5ncccc5c4)n3n2)cn1
Procedure, shortened: as §1

[17] = compound: Cn1cncc1[C@@](N)(c1ccc(Cl)cc1)c1ccc2c(c1)c(-c1cccc(Cl)c1)cc(=O)n2C [tipifarnib]
Procedure, shortened: as §1

[18] = compound: FC(F)(F)c1ccc(/C=C/c2nc(COc3ccc(CCCCn4ccnn4)cc3)co2)cc1 [mubritinib]
Procedure, shortened: as §1

[19] = compound: Cc1cc(Nc2cc(CN3CCOCC3)c3nc(C)c(Cc4ccc(Cl)cc4F)n3n2)n[nH]1 [gandotinib]
Procedure, shortened: as §1

[20] = compound: Cc1cccc(CC(=O)N2CCc3c2ccc(-c2cn(C)c4ncnc(N)c24)c3F)n1
Procedure, shortened: as §1

Measured: log2 fold change

ILRUN (UniProt Q9H6K1)
UniProt Q9H6K1, sequence (Q9H6K1 whole entry, looked up): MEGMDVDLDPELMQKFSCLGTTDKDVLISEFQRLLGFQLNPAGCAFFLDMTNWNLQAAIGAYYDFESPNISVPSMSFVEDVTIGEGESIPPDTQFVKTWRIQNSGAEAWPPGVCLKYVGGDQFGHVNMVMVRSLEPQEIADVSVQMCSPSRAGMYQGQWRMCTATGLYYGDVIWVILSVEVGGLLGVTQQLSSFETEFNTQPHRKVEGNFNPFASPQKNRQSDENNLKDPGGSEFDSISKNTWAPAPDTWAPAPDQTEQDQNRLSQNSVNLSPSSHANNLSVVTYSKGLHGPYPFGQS
active: [14] 0.258
inactive: [1] -0.033 | [2] 0.115 | [3] 0.028 | [4] -0.038 | [5] 0.021 | [6] -0.087 | [7] 0.029 | [8] 0.005 | [9] 0.032 | [10] -0.05 | [11] -0.01 | [12] -0.086 | [13] -0.08 | [15] -0.013 | [16] -0.039 | [17] -0.023 | [18] 0.029

LPIN3 isoform 2 (UniProt Q9BQK8)
UniProt Q9BQK8, sequence (Q9BQK8 whole entry, looked up): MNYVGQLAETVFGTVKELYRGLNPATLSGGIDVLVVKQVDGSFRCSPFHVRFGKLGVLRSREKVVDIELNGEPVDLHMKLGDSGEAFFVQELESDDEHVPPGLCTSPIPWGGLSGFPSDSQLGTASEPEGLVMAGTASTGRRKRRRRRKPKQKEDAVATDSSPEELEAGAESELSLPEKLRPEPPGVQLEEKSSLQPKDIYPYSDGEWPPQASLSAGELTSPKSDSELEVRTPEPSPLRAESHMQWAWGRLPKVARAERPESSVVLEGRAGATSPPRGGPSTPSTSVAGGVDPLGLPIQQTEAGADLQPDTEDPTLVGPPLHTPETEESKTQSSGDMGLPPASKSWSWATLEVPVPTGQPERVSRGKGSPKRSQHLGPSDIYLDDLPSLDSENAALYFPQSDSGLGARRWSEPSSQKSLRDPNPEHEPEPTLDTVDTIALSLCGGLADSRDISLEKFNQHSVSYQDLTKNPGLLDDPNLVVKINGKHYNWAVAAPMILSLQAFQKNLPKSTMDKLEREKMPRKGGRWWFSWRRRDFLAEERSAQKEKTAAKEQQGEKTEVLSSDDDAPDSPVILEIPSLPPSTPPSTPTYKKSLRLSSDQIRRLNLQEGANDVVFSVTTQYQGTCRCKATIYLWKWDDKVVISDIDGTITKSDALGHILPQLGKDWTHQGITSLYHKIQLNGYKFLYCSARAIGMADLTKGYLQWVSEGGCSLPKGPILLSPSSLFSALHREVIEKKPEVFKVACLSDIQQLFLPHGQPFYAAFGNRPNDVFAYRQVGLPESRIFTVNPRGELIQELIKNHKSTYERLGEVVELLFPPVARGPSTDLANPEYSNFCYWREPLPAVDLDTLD
inactive: [1] 0.016 | [3] 0.125 | [4] 0.011 | [5] 0.002 | [19] -0.059 | [6] -0.065 | [7] 0.015 | [9] -0.037 | [10] 0.006 | [20] 0.024 | [11] -0.005 | [12] -0.051 | [13] -0.128 | [14] 0.038 | [15] 0.06 | [16] 0.002 | [17] 0.008 | [18] 0.089

KCNK5 (UniProt O95279)
UniProt O95279, sequence (O95279 whole entry, looked up): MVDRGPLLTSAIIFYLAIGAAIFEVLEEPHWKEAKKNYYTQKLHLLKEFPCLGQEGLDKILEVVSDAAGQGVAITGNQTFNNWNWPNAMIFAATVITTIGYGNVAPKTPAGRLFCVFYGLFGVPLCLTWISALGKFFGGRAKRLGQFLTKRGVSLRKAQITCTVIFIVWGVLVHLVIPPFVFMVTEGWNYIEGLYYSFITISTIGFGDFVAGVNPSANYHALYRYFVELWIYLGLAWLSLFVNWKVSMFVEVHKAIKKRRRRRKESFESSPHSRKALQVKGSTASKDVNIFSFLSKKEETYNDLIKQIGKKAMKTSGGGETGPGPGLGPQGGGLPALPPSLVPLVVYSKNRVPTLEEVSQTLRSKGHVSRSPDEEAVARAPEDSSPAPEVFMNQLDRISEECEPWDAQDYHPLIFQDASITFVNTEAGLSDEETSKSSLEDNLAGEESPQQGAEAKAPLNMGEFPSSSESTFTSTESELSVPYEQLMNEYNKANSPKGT
inactive: [1] 0.087 | [2] -0.164 | [3] 0.339 | [4] -0.013 | [5] 0.213 | [19] -0.03 | [7] 0.242 | [8] -0.165 | [10] -0.31 | [20] 0.025 | [13] -0.472 | [15] 0.139 | [17] -0.183 | [18] 0.076

ITM2B (UniProt Q9Y287)
UniProt Q9Y287, sequence (Q9Y287 whole entry, looked up): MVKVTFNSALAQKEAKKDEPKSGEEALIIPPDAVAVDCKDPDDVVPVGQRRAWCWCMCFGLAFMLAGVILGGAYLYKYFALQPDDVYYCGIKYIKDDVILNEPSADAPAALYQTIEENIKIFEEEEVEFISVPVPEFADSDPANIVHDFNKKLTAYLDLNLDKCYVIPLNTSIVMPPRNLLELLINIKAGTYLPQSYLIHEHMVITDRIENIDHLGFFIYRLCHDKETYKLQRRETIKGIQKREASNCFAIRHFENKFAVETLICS
inactive: [1] 0.065 | [2] -0.193 | [3] -0.032 | [4] 0.038 | [5] -0.15 | [6] 0.033 | [7] -0.032 | [8] 0.043 | [9] 0.131 | [10] -0.112 | [11] 0.006 | [12] -0.062 | [13] 0.006 | [14] 0.033 | [15] 0.035 | [16] -0.04 | [17] 0.006 | [18] 0.059

MAPK14 (UniProt Q16539)
UniProt Q16539, sequence (Q16539 whole entry, looked up): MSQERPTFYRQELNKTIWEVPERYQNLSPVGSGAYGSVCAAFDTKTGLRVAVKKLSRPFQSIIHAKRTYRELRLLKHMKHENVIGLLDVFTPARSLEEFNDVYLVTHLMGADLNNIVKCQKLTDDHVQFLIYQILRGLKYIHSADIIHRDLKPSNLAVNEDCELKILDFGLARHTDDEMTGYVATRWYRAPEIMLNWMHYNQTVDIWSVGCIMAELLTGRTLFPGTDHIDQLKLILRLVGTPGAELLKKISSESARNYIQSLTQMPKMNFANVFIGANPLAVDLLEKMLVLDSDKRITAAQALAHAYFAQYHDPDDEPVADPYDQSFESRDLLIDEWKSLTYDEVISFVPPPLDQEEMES
active: [10] 1.65 | [11] 1.68 | [13] 1.05
inactive: [1] 0.023 | [2] -0.062 | [4] 0.018 | [5] -0.129 | [19] -0.099 | [6] -0.066 | [7] 0.015 | [9] -0.069 | [20] -0.092 | [12] 0.123 | [14] 0.071 | [15] 0.107 | [16] 0.014 | [17] -0.102 | [18] 0

LPGAT1 (UniProt Q92604)
UniProt Q92604, sequence (Q92604 whole entry, looked up): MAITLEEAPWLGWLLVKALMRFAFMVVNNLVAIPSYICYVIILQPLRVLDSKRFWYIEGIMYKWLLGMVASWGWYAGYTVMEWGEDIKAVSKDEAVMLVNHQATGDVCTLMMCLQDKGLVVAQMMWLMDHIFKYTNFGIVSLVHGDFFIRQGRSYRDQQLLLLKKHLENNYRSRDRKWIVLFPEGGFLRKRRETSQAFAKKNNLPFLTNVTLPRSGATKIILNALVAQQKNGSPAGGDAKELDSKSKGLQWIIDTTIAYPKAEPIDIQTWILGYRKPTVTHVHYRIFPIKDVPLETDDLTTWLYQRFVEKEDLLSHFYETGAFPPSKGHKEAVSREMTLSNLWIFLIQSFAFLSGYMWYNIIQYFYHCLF
inactive: [1] -0.01 | [2] -0.101 | [3] 0.073 | [4] 0.015 | [5] -0.02 | [6] -0.088 | [7] 0.16 | [8] -0.038 | [9] -0.237 | [10] -0.086 | [11] -0.04 | [12] -0.128 | [13] 0.086 | [14] 0.048 | [15] 0.055 | [16] -0.082 | [17] 0.01 | [18] 0.067

LMBRD1 (UniProt Q9NUN5)
UniProt Q9NUN5, sequence (Q9NUN5 whole entry, looked up): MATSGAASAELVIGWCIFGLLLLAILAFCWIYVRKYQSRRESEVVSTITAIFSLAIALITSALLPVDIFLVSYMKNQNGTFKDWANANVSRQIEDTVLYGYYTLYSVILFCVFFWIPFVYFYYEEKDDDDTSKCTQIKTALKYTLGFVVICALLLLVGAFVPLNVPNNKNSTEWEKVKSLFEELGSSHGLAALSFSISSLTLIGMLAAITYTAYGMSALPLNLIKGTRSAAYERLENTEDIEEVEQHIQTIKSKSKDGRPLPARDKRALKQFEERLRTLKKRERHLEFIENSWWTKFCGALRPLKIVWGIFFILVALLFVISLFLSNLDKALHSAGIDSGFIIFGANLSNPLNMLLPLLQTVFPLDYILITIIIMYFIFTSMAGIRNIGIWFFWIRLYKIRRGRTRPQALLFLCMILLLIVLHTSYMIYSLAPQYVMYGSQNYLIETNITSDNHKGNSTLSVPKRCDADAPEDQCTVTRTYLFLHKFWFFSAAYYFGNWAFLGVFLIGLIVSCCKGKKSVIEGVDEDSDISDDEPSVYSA
inactive: [1] -0.003 | [3] 0.111 | [4] -0.14 | [5] -0.037 | [19] -0.137 | [6] -0.083 | [7] -0.031 | [10] -0.065 | [20] 0.01 | [11] -0.006 | [12] -0.062 | [13] 0.064 | [14] 0.026 | [15] -0.139 | [16] 0.014 | [17] -0.156 | [18] 0.08
active: [9] -0.61

ITM2C (UniProt Q9NQX7)
UniProt Q9NQX7, sequence (Q9NQX7 whole entry, looked up): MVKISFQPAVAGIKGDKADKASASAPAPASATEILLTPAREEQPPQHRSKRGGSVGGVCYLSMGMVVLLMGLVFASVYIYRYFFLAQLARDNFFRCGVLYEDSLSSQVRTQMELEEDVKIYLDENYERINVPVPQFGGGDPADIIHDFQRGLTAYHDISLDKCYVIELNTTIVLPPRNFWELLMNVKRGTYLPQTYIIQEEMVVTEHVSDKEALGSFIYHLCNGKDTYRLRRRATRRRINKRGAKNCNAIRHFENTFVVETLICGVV
inactive: [1] 0.117 | [3] 0.239 | [4] 0.137 | [5] -0.034 | [19] 0.083 | [7] 0.011 | [9] 0.051 | [10] -0.064 | [20] -0.127 | [11] 0.099 | [12] -0.018 | [13] 0.024 | [14] 0.127 | [15] 0.09 | [16] 0.038 | [17] 0.039

KMT2C isoform 3 (UniProt Q8NEZ4)
inactive: [1] 0.013 | [3] 0.021 | [4] 0.022 | [5] 0.134 | [19] -0.106 | [6] 0.063 | [7] -0.048 | [9] -0.235 | [10] -0.209 | [20] -0.041 | [11] -0.049 | [12] -0.093 | [13] 0.043 | [14] 0.001 | [15] 0.094 | [16] -0.215 | [18] 0.083
